Results filed as inconclusive are left out. A call without a number means that no potency is given here. Activity calls are given as the source filed them. The call rests on the fitted dose curve; in most records, active means well fitted cell-killing curve with a large enough effect; inconclusive means small, poorly fitted or top-dose-only effect; inactive means flat fitted curve, though single readings scatter.
test: qHTS of pediatric cancer cell lines to identify multiple opportunities for drug repurposing: Primary screen for RD cells (AID 1347104); settings: RD rhabdomyosarcoma viability, CellTiter-Glo luminescence, 48 h; series mostly up to 46 µM; further: nearly all actives have a fitted effect of over 55% in size
Procedure, shortened: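 Phenotypic viability qHTS, 48 h compound exposure, CellTiter-Glo luminescence read-out; multi-concentration dosing so that potency and efficacy derive directly from the primary screen's curves.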
Potency means the concentration at half of the fitted maximal effect.

Structure (SMILES) | Potency
CC(C)NCC(O)c1ccc(N)c(C#N)c1 (centres undefined) | inactive
CC(C)[N+](C)(CCC(C(N)=O)(c1ccccc1)c1ccccc1)C(C)C | inactive
CCN(CC)C(C)C(=O)c1ccccc1 (centres undefined) | inactive
CCC1(c2ccccc2)CCC(=O)NC1=O (centres undefined) | inactive
O=C(O)c1nn(Cc2ccc(Cl)cc2Cl)c2ccccc12 | inactive
CCOC(=O)c1ncn2c1CN(C)C(=O)c1c(I)cccc1-2 | inactive
CNC(=O)Oc1cccc2ccccc12 | inactive
COc1ccc(C(=O)N2CCCC2=O)cc1 | inactive
C[C@]12C=CC(=O)C=C1CC[C@@H]1[C@@H]2CC[C@@]2(C)[C@H]1CC[C@]2(C)O | inactive
C=CC[C@]1(O)CC[C@H]2[C@@H]3CCC4=CC(=O)CCC4=C3C=C[C@@]21C | inactive
OC(O)C(Cl)(Cl)Cl | inactive
c1cc2c(c(N3CCNCC3)c1)OCCO2 | inactive
CC(Cc1ccc2c(c1)OCO2)NO (centres undefined) | inactive
CN1C(=O)CN=C(c2ccccc2)c2cc([N+](=O)[O-])ccc21 | inactive
CC1N=C(N)OC1c1ccccc1 (centres undefined) | inactive
CC1=C2[C@H]3OC(=O)[C@@H](C)[C@@H]3CC[C@@]2(C)C=CC1=O | inactive
Cc1ncc2n1-c1ccc(Cl)cc1C(c1ccccc1F)=NC2 | inactive

Structure (SMILES) | Potency
CCCCCCCCCCCC[N+](C)(C)CCOc1ccccc1 | 23.7 µM (active)
CN1C(=O)CN=C(c2ccccc2)c2cc(Cl)ccc21 | inactive
COC(=O)C1=CCCN(C)C1 | inactive
CNC(=O)NC(O)C(Cl)(Cl)Cl (centres undefined) | inactive
CC(C)(O)C(Cl)(Cl)Cl | inactive
CCCCC1C(=O)NC(=O)N(C2CCCCC2)C1=O (centres undefined) | inactive
Oc1c(Br)cc(Br)cc1Br | inactive
ClCCCN1CCN(c2cccc(Cl)c2)CC1 | inactive
COc1cc(CC#N)cc(OC)c1OC | inactive
COc1ccc(CN2CCNCC2)c(OC)c1OC | inactive
OC(c1ccccc1)(c1ccccc1)C1CCNCC1 | inactive
CCOC(=O)NC(C)(C)Cc1ccc(Cl)cc1 | inactive
Cc1ccc(N=CN(C)C=Nc2ccc(C)cc2C)c(C)c1 | inactive
C[N+](C)(C)CCOC(=O)C(O)(c1ccccc1)c1ccccc1 | inactive
O=C(N[C@H]1N=C(c2ccccc2F)c2cccc3c2N(CC3)C1=O)c1cc2ccccc2[nH]1 | inactive
CCOC(=O)C(c1c(O)c2ccccc2oc1=O)c1c(O)c2ccccc2oc1=O | inactive
CC1Sc2c(C(=O)O)c(=O)c3cc(F)c(N4CCNCC4)cc3n21 (centres undefined) | inactive

— PubChem BioAssay (NCATS)
